According to PubChem BioAssay AID2685 (National Center for Advancing Translational Sciences (NCATS), 2010):
Several values for one entry are separate records, joined by “and”; a condition that tells them apart may be missing. Identical values can stand only once. Hit rate of the full screen: of about 320,000 compounds, about 2,100 (0.66%) were called active. Another 53% or so got no clear call; they are omitted. Calls follow the shape of the dose curve; as a rule, active = well fitted inhibition curve with a large enough effect in the signal ratio, with a control signal flat (not every such curve was filed as active); inconclusive = small, poorly fitted or top-dose-only effect, or effect the other way, or a change in a side signal; inactive = flat fitted curve, though single readings scatter; the % refers to the signal ratio. What follows is part of a selection rich in actives, with near analogues and random picks from the rest.

Assay: qHTS Assay for Lipid Storage Modulators in Drosophila S3 Cells;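 as to cell number change: cells counted by Cell Tracker Red CMTPX staining in the red channel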; as to lipid storage change, negative = inhibition: % is scaled to controls: 0 for no effect and ±100 for the full control effect
Conditions: BODIPY lipid droplet fluorescence, 18-24 h, cells fed with added oleic acid; cell number change: measured here: cell count max response; series mostly up to 46.1 µM
Source text: NIH Molecular Libraries Probe Production Centers Network [MLPCN] NIH Chemical Genomics Center [NCGC] MLPCN Grant: 1 R03 MH085686-01 Assay Submitter (PI): Beller, Mathias; Max-Planck-Institut fur Biophysikalische Chemie NCGC Assay Overview: Storing lipids as a reservoir for energy or the anabolism of elementary metabolites is a common feature of probably all cells and is conserved from bacteria to humans. The universal cellular lipid storage organelle is the so-called lipid storage droplet (LD). Although ubiquitous, LDs share a simple structure composed of a hydrophobic core that harbors the storage lipids, which is shielded by a droplet-specific phospholipid monolayer to which proteins are attached. The current model of LD biogenesis involves an incorporation of the lipid core into the membrane leaflets of the endoplasmic reticulum (ER) followed by a subsequent budding-like maturation of a LD, which ultimately pinches off. Once released, LD volume can increase by localized lipogenesis or fusion of existing droplet. Storage lipids are re-mobilized enzymatically by lipase activity. Lipase regulation in the adipocyte is heavily studied and involves multiple components including catecholamine signaling, the LD-associated proteins Perilipin and comparative gene identification (CGI-58) and at least two lipases named hormone sensitive lipase (HSL) and adipocyte triglyceride lipase (ATGL). LD regulation outside of the adipocyte is poorly understood and only few components are known. However, there is an urgent need to learn more about ectopic fat depots as mislocalized storage of lipids, for example in the liver or muscle, is an eminent health problem associated with insulin resistance or the metabolic syndrome. We developed a laser-scanning cytometer assay to enable 1,536-well screening and combined the results of the small molecules screen with an RNAi database based on lipid storage.
Triacsin C (Sigma-Aldrich T-4540), an inhibitor of long-chain fatty acyl CoA synthetase that blocks synthesis of triglycerides, was used as a positive control for lipid under-storage. A total of 23 nL of compound solution of different concentrations were transferred to the assay plates using a Kalypsys pin tool equipped with a 1,536-pin array containing 10-nL slotted pins (FP1S10, 0.457-mm diameter, 50.8 mm long; V&P Scientific). One microliter of oleic acid (400 uM) was added, and the plate was lidded with stainless steel rubber gasket lined lids containing pinholes. […] Fluorescence was detected by excitation of the fluorophores with a 488-nm laser on an Acumen Explorer (TTP Lab Tech). The total intensity in channel 2 (500-530 nm) reflected lipid droplet accumulation. Cells were detected using channel 3 (575-640 nm) with 5-um width and 100-um depth filters. The ratio of the number of objects in PMT channel 2 over the number of objects in PMT channel 3 was also calculated. Percent activity was computed relative to an internal control (100% inhibited lipid droplet deposition due to the presence of 20 uM Triacsin C), which was added to 32 wells/plate.
Potency is read from the fitted curve at half-maximal effect.

Structure (SMILES)	Potency	cell number change	lipid storage change, negative = inhibition
Cc1nn(CC#N)c(=O)n1-c1ccccc1	inactive	5.19%	
CCOC(=O)N1CCN(C(=O)c2ccc3c(=O)n(CCc4ccccc4)c(=O)[nH]c3c2)CC1	inactive		
CC(C)C(=O)Nc1ccc(-c2nc3ncccc3o2)cc1	inactive	0.493%	
CCOC(=O)C(C)(C)N(Cc1ccc(Cl)cc1)S(=O)(=O)c1ccc(Cl)c([N+](=O)[O-])c1	inactive	5.39%	
O=S(=O)(Nc1cccc(-n2cnnn2)c1)c1ccccc1	inactive	-16.7%	
O=C(O)Cc1sc(Nc2cccc3ccccc23)nc1-c1ccc(Cl)cc1	inactive	13.4%	
Cc1cccc(NC(=O)CN2C(=O)N/C(=C\c3ccc(-c4cccc(C(=O)O)c4)o3)C2=O)c1	inactive	-0.725%	
O=C(N/N=C/c1ccsc1)c1ccc2c(c1)OCO2	inactive	17%	
Cc1ccc(-c2nn(CC(=O)NC(C)c3ccccc3)c(=O)c3ccccc23)cc1 (centres undefined)	inactive		
CCOc1ccc2nc(N3C(=O)/C(=C/c4ccc(Cl)cc4)NC3=S)sc2c1	inactive	13.8%	
COc1ccccc1NC(=O)C1CCCN(S(=O)(=O)c2cnc[nH]2)C1 (centres undefined)	inactive	1.66%	
Cc1ccc(S(=O)(=O)N2CCc3ccccc3C2CN2C(=O)c3ccccc3C2=O)cc1 (centres undefined)	inactive		
CCOC(=O)c1cnc2c(OC)cccc2c1Oc1ccccc1	inactive	0.518%	
Cc1c(C(=O)NCc2cccnc2)sc2nc(-c3ccccc3)cn12	inactive	-2.88%	
CC(=O)OCCn1c(C)[n+](CCOC(C)=O)c2cc(Cl)c(Cl)cc21	inactive	13.2%	
CC(=O)Nc1cccc(NC(=O)C(C)N2c3cccc4cccc(c34)S2(=O)=O)c1 (centres undefined)	inactive	20.8%	
CC1CCCC(C)N1C(=O)Cn1cc(C#N)c2ccccc21 (centres undefined)	inactive	9.53%	
Cc1c(Cl)cccc1NC(=O)CCCCCN1C(=O)CCC1=O	inactive		
COc1ccc(N(C(=O)Cc2cccs2)C(C(=O)NC2CCCC2)c2ccncc2)cc1OC (centres undefined)	inactive	16.1%	
O=C(O)c1ccc2nc(-c3ccccc3)c(-c3ccccc3)nc2c1	inactive	-2.52%	
Cc1ccccc1NS(=O)(=O)c1ccc(C(=O)N2CCN(S(=O)(=O)c3ccccc3)CC2)cc1	3.26 µM (active)	-28%	
O=C(COC(=O)c1ccc(S(=O)(=O)NCc2ccco2)cc1)NCC1CCCCC1	25.9 µM (active)	-12.1%	
Cc1cc(=O)oc(C)c1C(=O)Nc1ccc(Cl)cn1	inactive	1.04%	
Cc1cc(C)nc(NS(=O)(=O)c2ccc(NC(=O)CN3C(=O)c4ccccc4C3=O)cc2)n1	6.51 µM (active)	-6.03%	

Structure (SMILES)	Potency	cell number change	lipid storage change, negative = inhibition
CCC(C)COC(c1ccccc1)(c1ccccc1)C(Oc1nc(C)cc(C)n1)C(=O)O (centres undefined)	inactive		
C/C(CC(=O)NC12CC3CC(CC(C3)C1)C2)=N\NC(=O)c1cnccn1	inactive	1.39%	
COc1ccc(-n2nnnc2SCC(=O)NNC(=O)c2ccc([N+](=O)[O-])cc2)cc1	inactive	9.64%	
O=C(Nc1ccc(C(=O)N2CCCCC2)cc1)Nc1cccc(Cl)c1	13 µM (active)		
O=C1c2cccc3c(N4CCCCC4)ccc(c23)C(=O)N1c1ccccn1	inactive	12.6%	
C[C@H](NC(=O)C1(c2ccccc2)CCN(C(=O)[C@H]2CSCN2C(=O)OC(C)(C)C)CC1)C(=O)O	-15.3% and -9.67%		
C[C@@H](NC(=O)c1nc[nH]c1C(=O)NCC(=O)OC(C)(C)C)c1ccccc1	inactive	2.99%	
COc1ccc(NC(=O)C2CC(c3c(F)cccc3Cl)=NO2)cc1OC (centres undefined)	inactive	-11.7%	
COc1ccc(-c2ccc3c(c2)S(=O)(=O)c2cccc(C(=O)O)c2C3=O)cc1OC	inactive	0.722%	
O=C(Cn1cc[n+](CC(=O)c2ccc(Cl)cc2Cl)c1)c1ccc(Cl)cc1Cl	inactive	-3.27%	
CC(=O)/C(=N/Nc1ccc(Br)cc1)Sc1cccc2cccnc12	inactive	-2.71%	
CC(C)N(Cc1nnc(-c2ccc(Cl)cc2)o1)C(=O)c1cc2ccccc2o1	inactive	-8.15%	
COc1ccc(NC(=O)C#Cc2ccccc2)cc1	0.92 µM (active)	-23.3%	
CCOC(=O)C1=C(N)N2C(=O)C(C)SC2=C(C(=O)OC)C1c1ccccc1OC (centres undefined)	inactive	-22.7%	
CCOc1ccc(N(CC(=O)NC2CC3CCC2C3)S(=O)(=O)c2ccccc2)cc1 (centres undefined)	inactive	16.1%	
CCOc1ccc(CNC(=O)C2Cc3cc(S(=O)(=O)N4CCCCC4)ccc3N2C(C)=O)cc1 (centres undefined)	inactive	8.5%	
COc1ccc(N(C(=O)CNC(=O)c2ccco2)C(C(=O)NCC2CCCO2)c2ccccc2)cc1OC (centres undefined)	inactive	7.66%	
COc1ccc(OC(=O)NCCc2ccccc2)cc1	inactive		
N#C/C(=N\Nc1ccc(F)cc1)C(=N)N1CCCCCC1	inactive	0.927%	
COC(=O)C1CCN(C(=O)C23CCC(C)(C(=O)O2)C3(C)C)CC1 (centres undefined)	inactive		
Cc1cn(C2CCC(CO)O2)c(=O)[nH]c1=O (centres undefined)	inactive	27%	
CCCCNC(=O)C1CCN(S(=O)(=O)c2c(C)noc2/C=C\c2ccc(OC)cc2)CC1		0.864%	-15.3% [at 9.22 µM] (inactive)
CC1CC(C)CN(CCCNC(=O)C2CCCN(c3ncnc4c3nc3n4CCCCC3)C2)C1 (centres undefined)	inactive	27%	
CC1(O)CC(=O)N(c2ccccc2)O1 (centres undefined)	inactive	5.56%	

Structure (SMILES)	Potency	cell number change	lipid storage change, negative = inhibition
Cc1[nH]n(-c2ccccc2)c(=O)c1N=Nc1ccc(C(N)=O)cc1	inactive	15.5%	
CCOC(=O)c1c(NC(=O)CSc2nnc(C)c(=O)[nH]2)sc(C)c1-c1ccc(C)cc1	inactive	18.2%	
CCOc1ccc(NC(=O)C2CCC(CNc3c(N4CCCCC4)c(=O)c3=O)CC2)cc1 (centres undefined)	inactive		
O=C(NC1(N2CCOCC2)CC1)c1ccc(Cl)cc1	inactive	10.5%	
COC(=O)c1ccccc1NC(=O)c1nc(S(=O)(=O)Cc2ccccc2)ncc1Cl	inactive	-21.2%	
Cc1nn(C(C)C(=O)O)c(C)c1[N+](=O)[O-] (centres undefined)	inactive	3.58%	
COc1ccc(C(=O)Nc2cc3c(cc2OC)CCCC3)cc1Br	inactive	-12.7%	
Nc1ncc(S(=O)(=O)c2ccc(Cl)cc2)c(N)n1	inactive	19.4%	
COc1ccc(Br)cc1CN1CCCCCCC1	inactive	9.97%	
O=C(O)CCn1c2ccccc2c2nc3ccccc3nc21	inactive	-11.8%	
CCOC(=O)CCn1cc(F)c(=O)n(Cc2ccccc2)c1=O	inactive	12.1%	
CC(=O)Nc1ccc(-c2csc(NC(=O)C3=COCCO3)n2)cc1			-16.5% [at 0.0737 µM] (inactive)
COCc1cc(C)nc(SCC(=O)Nc2ccccc2N2CCOCC2)c1C#N	13 µM (active)	-22.4%	
COc1ccc(-c2c3c(=O)n(C)c(=O)n(C)c3cn2-c2ccccc2O)cc1	inactive	9.81%	
COCCNC(=O)Cn1c(=O)n(CCCC(=O)NCc2ccc3c(c2)OCO3)c(=O)c2sccc21	inactive	7.14%	
O=C(CN1C(=O)/C(=C\c2cccs2)SC1=S)Nc1cccc(C(=O)O)c1	inactive	24%	
O=C(/C=C/c1cccc([N+](=O)[O-])c1)NCCN1C(=O)S/C(=C\c2ccc(F)cc2)C1=O	inactive	13.9%	
O=C(NC1CC1)c1cc(-c2ccccn2)nc2ccccc12	inactive	-1.09%	
CC(C(=O)N1CCc2ccccc21)N1CCN(Cc2ccc(Cl)cc2)CC1 (centres undefined)	inactive	-3.17%	
CCOC(=O)N1CCN(C(=O)/C=C/c2c(C)nn(-c3ccc(F)cc3)c2Cl)CC1	inactive	-7.81%	
O=C(NCCc1ccccc1)C(=O)c1c(-c2ccccc2)cc2ccccn12	inactive	-0.29%	
CC(C)CC(NC(N)=O)C(=O)NCc1ccc(Cl)cc1 (centres undefined)	inactive	6.23%	
CC(C)c1ccc(CN2C(=O)NC3(CCCCCC3)C2=O)cc1	18.4 µM (active)	2.7%	
O=C(COC(=O)Cn1cnc2ccccc21)Nc1cccc(S(=O)(=O)N2CCOCC2)c1	inactive	-0.979%	

Structure (SMILES)	Potency	cell number change	lipid storage change, negative = inhibition
COc1cccc(/C(C)=N/NC(=O)c2cc(-c3cccnc3)nc3ccccc23)c1	inactive	11.2%	
CCCCN1C(=O)/C(=C2\SC(N3CCOCC3)=NC2=O)c2ccccc21	8.2 µM (active)	-1.69%	
COc1ccccc1NS(=O)(=O)c1ccc2c(c1)CCN2C(=O)CCC(=O)O	inactive	0.926%	
O=C1c2ccccc2CN1Cc1ccccc1	inactive	10.2%	
CCOc1ccc(CCNC(=O)C2CCCN(S(=O)(=O)N3CCOCC3)C2)cc1OCC (centres undefined)	inactive	0.288%	
COc1cc(C2/C(=C(\O)c3ccc4c(c3)CC(C)O4)C(=O)C(=O)N2CC2CCCO2)cc(OC)c1OC (centres undefined)	1.3 µM (active)	-16%	
O=C(C(c1ccccc1)c1ccccc1)N1CCN(CC(O)COc2ccccc2)CC1 (centres undefined)	4.61 µM (active)	-10.2%	
CCOc1ccc(CCNC(=O)c2nnn(CC(=O)Nc3c(C)cc(C)cc3C)c2N)cc1OCC	inactive	23.4%	
COc1ccc(F)cc1S(=O)(=O)NC1CCCCCC1	inactive		
O=C(NC(NC(=S)Nc1c(Cl)cccc1Cl)C(Cl)(Cl)Cl)c1cccc([N+](=O)[O-])c1 (centres undefined)	3.66 µM (active)	18.3%	
COC(=O)COc1ccc(S(=O)(=O)N2CCCCCC2)cc1	inactive	19.9%	
COC(=O)C(C)N(c1ccc(C)cc1)S(=O)(=O)c1c(C)[nH]c(=O)[nH]c1=O (centres undefined)	25.9 µM (active)	6.83%	
CC(=O)Nc1ccc(OCCCNC(=O)c2c(-c3ccccc3)noc2C)cc1	inactive	-3.99%	
O=C(c1ccc(-n2cncn2)c([N+](=O)[O-])c1)N1CCN(c2cccc(Cl)c2)CC1	inactive	25.4%	
CCN(CC)C(=O)CSc1nc(-c2cccs2)cc(-c2cccs2)c1C#N	14.6 µM (active)	-14%	
O=C(c1cc(-c2ccc(O)cc2)on1)N1CCN(c2ccc(F)cc2)CC1	inactive	-16.1%	
Cc1cc(O)ccc1NS(=O)(=O)c1ccc2c3c(cccc13)C(=O)N2	0.366 µM (active)	-0.855%	
COc1ccc(-n2nc3c(c2NC(=O)CBr)CSC3)cc1	inactive	13.3%	
CCc1ccc(NC(=O)CSc2nc(-c3ccc(C)cc3)nc3c2Cc2c(CO)cnc(C)c2O3)cc1	inactive	-9.8%	
COc1cc([N+](=O)[O-])ccc1N/C=C/C(=O)c1cccs1	11.6 µM (active)	-11.2%	
CCn1cc(SCC(=O)NCC2CCCO2)c2ccccc21 (centres undefined)	inactive	-11.7%	
